The values that follow come from PubChem BioAssay (NCI).

Molecules are shown by their SMILES. The panel holds about 83,000 compounds, 20% with a hit somewhere; the sample as a whole holds those more often.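 Treatment: one concentration, 48 hours, 96-well format. Scoring: percent growth, with anything below 10 considered active.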 Values without a mark were called inactive. Active and inactive are the calls of the source.

Assay in all cases: NCI-60 one-dose screen, 48 h (100 = growth as untreated, 0 = no growth, -100 = all killed)
Holding throughout (details): 10 µM unless noted

The test system of assay [1] is HCT-15 colon.
In assay [2] the test system is HT29 colon.
Assay [3] has as its system SNB-19 CNS.
Assay [4] relates to U251 CNS.
The subject of assay [5] is PC-3 prostate.
Assay [6] relates to SK-MEL-5 melanoma.
Assay [7] concerns UACC-62 melanoma.
Assay [8] relates to SK-MEL-28 melanoma.
In assay [9] the test system is SNB-75 CNS.
For assay [10], the system named is LOX IMVI melanoma.

As to `C=C(C=O)[C@@H]1CC[C@]2(CO)CC[C@]3(C)[C@H](CC[C@@H]4[C@@]5(C)CCCNC(C)(C)[C@@H]5CC[C@]43C)[C@@H]12`, the growth in [1] is -8.29% (active); in [2] it was -3.52% (active); in [3], 79.7%; in assay [4], 29.8%; in [5], 11.4%; in assay [6], 78%. Moreover, the growth in assay [7] was 83.2%; in assay [8], 47.1%.
Regarding `COc1cc(Cn2cc3c(c2)-c2onc(CN4CCCC4)c2CC3)cc(OC)c1OC`, the growth in [1] was 94.7%; in assay [2] it was 105%; in [9] it was 104%; in assay [3] it was 90.6%; in [5], 92.5%; in assay [6] it was 79.8%. Further, the figures for the growth in [7], in assay [10] and in [8] were 81.2%, 97.6% and 95.2%, respectively.
As to `C[C@@H]1C[C@H]2C(=O)O[C@@H](C)C(NC(=O)[C@H](Cc3cc(F)cc(F)c3)NC(=O)Nc3ccc(Cl)cc3F)C(=O)N3CCC[C@H]3C(=O)N3CCCC[C@H]3C(=O)N[C@@H](CO)C(=O)N2C1` (stereo partly drawn), the growth in assay [1] is 13.2%; in assay [2], 35.3%; in assay [9], 30.8%; in assay [3], 28.1%; in assay [5], 15.5%; in [6], -2.76% (active). In addition, the growth in assay [7] is 29.5%; in [10], 29.5%; in assay [8], 43.9%.
For the compound `O=C(O)c1cn(C2CC2)c2cc(N3CCN(C(=O)CN4C(=O)CSC4=O)CC3)c(F)cc2c1=O`, the growth in [1] was 112%; in assay [2], 112%; in assay [9], 45.3%; in assay [3] it was 100%; in assay [5], 91.2%; in [6], 102%. Further, the results for the growth in assay [10] and in [8] were 102% and 101%, respectively.
For the compound `C=C(C=O)[C@@H]1CC[C@]2(C)[C@H](CC=C3[C@H]4[C@@H](C)[C@H](C)CC[C@]4(C(=O)OC)CC[C@]32C)[C@@]1(C)CCC#N`, the growth in assay [1] was -55% (active); in assay [2] it was -37.4% (active); in assay [9], 67.6%; in [3], 25.2%; in assay [5], 9.4% (active); in assay [6], -98% (active). For the same compound, the results for the growth in [7], in assay [10] and in [8] were -31.9% (active), -86.1% (active) and -39.4% (active), respectively.
Take `Clc1ccc(N/N=c2/oc3ccccc3cc2-c2cc3ccccc3[nH]2)cc1`: the growth in assay [1] was 59.4%; in [2] it was 69.2%; in assay [3], 85.4%; in assay [6], 82.5%; in assay [8], 97.7%.
Regarding `COc1c(N2CC3CCCNC3C2)c(F)cc2c(=O)c(C(=O)N/N=C/c3ccc(Br)cc3)cn(C3CC3)c12` (stereo not drawn), the growth was 1.76% (active) in [1]; 13.6% in [2]; 103% in assay [9]; 88.3% in [3]; 84% in [6]; 43% in assay [7]. For the same compound, the values for the growth in [10] and in assay [8] were -73.5% (active) and 86.2%, respectively.
Turning to `CC(=O)C1=C(C)NC(NNC(N)=S)=NC1c1ccccc1` (stereo not drawn), the growth in [1] was 105%; in assay [2], 109%; in assay [9], 41.1%; in assay [3], 98.8%; in assay [5] it was 99.9%; in assay [6] it was 96.7%. In addition, the figures for the growth in assay [7], in [10] and in assay [8] were 93.3%, 88.2% and 98.1%, respectively.
Consider `CNc1ncc2cc(-c3ccc(-c4ncccc4F)cc3Cl)c(=O)n(CC3OCC(N)CO3)c2n1` (stereo not drawn), for which the growth was 87.5% in assay [1]; 48.1% in assay [2]; 24% in [9]; 69% in [3]; 81.9% in assay [5]; 82.6% in assay [6]. Further, the growth is 78.6% in [7], 32.3% in assay [10] and 92.9% in [8].
Regarding `O=S(=O)(Nc1ccc2c(c1)OCO2)c1ccc(-c2cnc(C3CC3)o2)cc1`, the growth in assay [1] is 20.3%; in assay [2], 14%; in [3], 38.1%; in assay [4], 27.4%; in assay [5], 37.9%; in [6] it was 30%. Also, the results for the growth in [7] and in assay [8] were 33.2% and 51.2%, respectively.
On to `COc1ccc(C(=O)Nc2ncc(Cc3ccccc3Cl)s2)cc1`, for which the growth is 9.87% (active) in [1]; -16.6% (active) in [2]; 28.8% in [9]; 23.7% in assay [3]; 29.7% in assay [5]; 2.6% (active) in assay [6]. The results for the growth in assay [7], in [10] and in assay [8] were 35.7%, 1.15% (active) and 64%, respectively.
`O=S(=O)(Nc1ccc(I)cc1Cl)c1ccc(-c2cnc(C3CC3)o2)cc1`: the growth was 30.7% in [1]; 15.9% in assay [2]; 45.9% in assay [3]; 35.2% in [4]; 34% in assay [5]; 40.2% in [6]. Further, the results for the growth in assay [7] and in assay [8] were 39% and 53.8%, respectively.
Consider `CN1CCN(c2ccc(/C=N/n3cnc4oc(-c5ccccc5)cc4c3=N)cc2)CC1`, for which the growth in assay [1] is 83.9%; in assay [2], 66.2%; in assay [9], 55.3%; in assay [3] it was 101%; in assay [5], 63.2%; in assay [6], 88.6%. Also, the growth in assay [7] is 93%; in assay [10], 61.3%; in assay [8], 77.8%.
For `Cc1cc(C(NC(=O)CCCCCNc2cccc3c2C(=O)N(C2CCC(=O)NC2=O)C3=O)c2ccc3c(c2)OC(F)(F)O3)c(O)c2ncccc12` (stereo not drawn), the growth is 72.2% in assay [1]; 71.8% in assay [2]; 50.8% in [9]; 51.6% in assay [3]; 32.3% in assay [5]; 37% in assay [6]. In addition, the growth in assay [7] is 63.3%; in assay [10], 57.9%; in assay [8], 81%.
For `COc1cc(-c2nnc(SCc3ccc(O)c4ncccc34)n2-c2ccccc2)cc(OC)c1OC`, the growth is 12.8% in assay [1]; 16.7% in [2]; -6.25% (active) in assay [9]; 9.25% (active) in [3]; 15.4% in [5]; -62.4% (active) in [6]. The growth in [7] was -37.4% (active); in [10] it was -22.2% (active); in [8], 17.9%.
With `CCNC(=O)N1CCc2cc(OC)c(OCCc3ccc(OC)c(N)c3)cc2C1c1cc(C)c(C)cc1C` (stereo not drawn), the growth in [1] is 14.7%; in assay [2], 21.9%; in assay [9] it was 22.1%; in [3], 34.6%; in [5], 36.7%; in [6], 27.7%. In addition, the growth in assay [7] is 23.1%; in assay [10] it was 7.03% (active); in assay [8], 44.7%.
For `CCc1nn2c(C)cc(C)nc2c1Cc1ccc(/C=C/CN2CCN(CCOCCOCCN3CCN(C/C=C/c4ccc(Cc5c(CC)nn6c(C)cc(C)nc56)cc4)CC3)CC2)cc1`, the growth was -81.1% (active) in [1]; -35.8% (active) in [2]; 99% in assay [9]; 17.7% in assay [3]; 24.8% in [5]; -97.5% (active) in assay [6]. Besides, the growth in [7] is -86.4% (active); in [10], -88.4% (active); in assay [8] it was -88.9% (active).
For the compound `O=C(Cn1c(-c2ccccc2)nc2cc(Cl)c(Cl)cc21)N=Nc1c(O)[nH]c2ccc(Cl)cc12`, the growth in [1] was 68.7%; in assay [2] it was 51.4%; in [9], 101%; in [3] it was 87.8%; in [5], 70.8%; in [6] it was 79.5%. Besides, the growth in [10] is 72.2%; in [8], 66.4%.
As for `CC(C)(O)c1cncc(-c2ccc3ncnc(NCc4ccccc4)c3c2)c1`, the growth in assay [1] was 103%; in assay [2] it was 96.7%; in assay [9], 31%; in [3], 91.8%; in assay [5] it was 84.1%; in assay [6], 87.6%. Besides, the growth in assay [7] is 84.3%; in assay [10], 57.2%; in assay [8] it was 88%.
On to `N#Cc1c(NC(=O)c2cccc(C(F)(F)F)c2F)sc2c1CCC(=O)C2`, for which the growth was -49.6% (active) in [1]; 4.38% (active) in assay [2]; -66.3% (active) in assay [9]; 15.4% in assay [3]; -43.9% (active) in [5]; -91.1% (active) in assay [6]. Also, the figures for the growth in assay [7], in [10] and in assay [8] were -56.6% (active), -8.55% (active) and -71.8% (active), respectively.
As to `Clc1nc2ccccc2nc1-c1nnc(C2CCCCC2)o1`, the growth in assay [1] is 71.7%; in assay [2], 109%; in assay [9], 97.2%; in [3] it was 98.7%; in [5], 95.8%; in assay [6] it was 98.8%. Besides, the growth in assay [7] was 96.4%; in assay [10], 66.6%; in assay [8], 104%.
As to `COc1cc(-c2nc(SCCC(C)C)nc(NNC(=O)c3ccncc3)c2C#N)cc(OC)c1OC`, the growth is 78.1% in [1]; 42.9% in assay [2]; 27.1% in assay [9]; 66% in [3]; 78.6% in [5]; 84.4% in assay [6]. Also, the growth in [7] was 38.1%; in [10], 53.4%; in assay [8], 85.8%.
Regarding `Nc1nc(Nc2ccccc2SSc2ccccc2Nc2nc(N)nc(-c3ccccc3)n2)nc(-c2ccccc2)n1`, the growth in assay [1] was 48.5%; in assay [2], 111%; in assay [9], 55.7%; in assay [3], 74.5%; in assay [5], 42.9%; in [6] it was 89.2%. Further, the growth in assay [7] is 76.3%; in assay [10], -34.3% (active); in assay [8] it was 93.9%.
Regarding `C#CCOC(=O)[C@@H]1CCCN1CC#C`, the growth in assay [1] is 85.7%; in [2], 82.4%; in assay [9] it was 77.8%; in assay [3] it was 86.9%; in [5] it was 51.2%; in assay [6], 90.2%. In addition, the growth was 92.8% in assay [7], 77.7% in assay [10] and 107% in assay [8].
Consider `CCN1CCN(Cc2cn(-c3ccc(S(N)(=O)=O)cc3)nn2)CC1`, for which the growth was 104% in [1]; 102% in [2]; 95.6% in assay [9]; 105% in [3]; 97.8% in [5]; 103% in assay [6]. Also, the growth in [10] was 102%; in assay [8] it was 116%.
Regarding `NC(N)=Nc1ccc(Oc2cccc(Oc3ccc(Cl)c(C(F)(F)F)c3)c2)cn1`, the growth in assay [1] is -83.7% (active); in assay [2], -68.4% (active); in assay [9], 73.3%; in assay [3], -84.5% (active); in assay [5] it was -93.8% (active); in [6], 14.3%. For the same compound, the results for the growth in assay [7], in assay [10] and in [8] were -77.5% (active), -88.6% (active) and -29.4% (active), respectively.
For `O=S(=O)(Nc1cccc2ccccc12)c1ccc(-c2cnc(C3CC3)o2)cc1`, the growth in [1] was 14.3%; in assay [2], 16.8%; in assay [3], 38.8%; in assay [4], 23.8%; in [5], 16.5%; in [6], 7.66% (active). Besides, the growth in assay [8] is 57.7%.
For the compound `COc1ccc([C@@H]2c3[nH]c4ccccc4c3C[C@H]3C(=O)N(C4CCN(CC5CCCCC5)CC4)CC(=O)N23)c(OC)c1`, the growth is 56.5% in [1]; 1.45% (active) in assay [2]; 83.2% in [9]; 86.4% in [3]; 49.3% in assay [5]; 73.3% in assay [6]. Also, the results for the growth in [7], in assay [10] and in [8] were 93.9%, 54.3% and 89.1%, respectively.
Take `N=c1c2cc(-c3ccccc3)oc2ncn1/N=C/c1ccc(Cl)cc1`: the growth in [1] is 56.8%; in [2], 98.7%; in [9], 88.7%; in [3], 86.5%; in [5] it was 82.2%; in assay [6] it was 91.2%. The growth in [7] is 90.6%; in assay [10], 63.3%; in assay [8], 82.9%.
